According to PubChem BioAssay (NCI):
This is part of a sample that, as a whole, favours compounds with a hit. Of some 83,000 tested, about 20% had one in any assay.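 Activity criterion: percent growth below 10, measured after cells in 96-well plates were exposed to a single compound concentration for 48 hours.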 The source made the active and inactive calls.

System: COLO 205 colon
Assay: NCI-60 one-dose screen, 48 h (100 = growth as untreated, 0 = no growth, -100 = all killed)
Settings: 10 µM unless noted
Procedure: Cells are grown in 96 well plates and exposed to the test compound for 48 hours. Compounds are tested at a single concentration, which is 10^-5 M for most compounds. The reported endpoint is percent growth (GI% or GIPRCNT), where numbers from 0 - 100% represent growth inhibition, and numbers from -100% - 0 represent cell death. For example, a value of 40 represents 60% growth inhibition. A value of 0 means no net growth occurred over the course of the experiment. A value of -40 indicates 40% of cells at the beginning of the experiment died by the end of the experiment. A value of -100 means all cells are dead at the end of the experiment.
NCI-60 Human Tumor Cell Lines Screen was performed using the standard one-dose NCI protocol, which is described in more detail at https://dtp.cancer.gov/discovery_development/nci-60/default.htm.
Compounds with GIPRCNT values below 10 were considered active. Activity score was based on GIPRCNT using the following formula: […]
Score is 0 for GIPRCNT values of 100 or above, 50 for GIPRCNT values of 0, and 100 for GIPRCNT values of -100.

SMILES	growth
CCCCC/C(=C\c1ccccc1)C1OC(C)C(C)O1 (stereo not given)	106% (inactive)
O=C(O)/C(=C/c1ccc(O)cc1)c1ccccc1	120% (inactive)
C#CCC(C)(O)/C=C/C1=C(C)CCCC1(C)C (stereo not given)	113% (inactive)
Cc1cc(N2CCOCC2)nc(N(CCCNc2ccnc3cc(Cl)ccc23)Cc2ccco2)n1	3.4% (active)
c1ccc(-c2nc(Nc3ccc(-c4nc5ccccc5[nH]4)cc3)nc(N3CCOCC3)n2)cc1	-68.8% (active)
O=C(O)c1cccc2c1-c1ccc(Cl)cc1C2	114% (inactive)
Nc1ncnc2nc(Br)[nH]c12	103% (inactive)
N#CC1=C(N)Oc2ccc3ccccc3c2C1c1ccccc1 (stereo not given)	32.6% (inactive)
Cc1[c-]onc1C.Cc1[c-]onc1C.[Ag].[Ag].[NH-]S(=O)(=O)c1ccc(N=Nc2cc(N=Nc3ccc(S([NH-])(=O)=O)cc3)c3c(NC(=O)C(Cl)Cl)cccc3c2OC(=O)C(Cl)Cl)cc1	-46.9% (active)
O=c1c(CNc2ccc(S(=O)(=O)Nc3ncccn3)cc2)coc2ccccc12	105% (inactive)
CC(=O)OCCCCCCn1c2ccccc2c2c3c(c4c5ccccc5n(C)c4c21)C(=O)N(O)C3=O	70.1% (inactive)
CCOC(=O)C1OC1(c1ccccc1)c1ccccc1 (stereo not given)	119% (inactive)
CC1(C)CC[C@]2(C(=O)NCCNCCN)CC[C@]3(C)C(=CC[C@@H]4[C@@]5(C)CCC(=O)C(C)(C)[C@@H]5CC[C@]43C)[C@@H]2C1	-66.6% (active)
N#CC1=C(N)Oc2ccc3ccccc3c2C1c1ccccc1Cl (stereo not given)	39.3% (inactive)
COC(=O)[C@]12CC[C@@H](C)[C@H](C)[C@@H]1C1=CC[C@@H]3[C@@]4(C)C[C@@H](OC(C)=O)[C@H](O)[C@@](C)(CO)[C@@H]4[C@H](O)C[C@@]3(C)[C@]1(C)CC2	-87.8% (active)
O=C(N/N=C\c1ccccc1O)C1CC1	109% (inactive)
c1ccc2c(-c3nc(-c4c[nH]c5ncccc45)cs3)c[nH]c2c1	66.3% (inactive)
Fc1ccc2[nH]cc(-c3nc(-c4c[nH]c5ncccc45)cs3)c2c1	45.1% (inactive)
CC(=O)n1c(/C(C#N)=C/c2ccc(N(C)C)cc2)cc2ccccc21	16.5% (inactive)
N#C/C(=C\c1ccc(-c2ccc(F)cc2)o1)c1nc(-c2ccco2)cs1	108% (inactive)

SMILES	growth
N#CC1C(=N)Cc2ccccc2-c2ccccc21 (stereo not given)	51.4% (inactive)
N#CCCCCCn1c2ccccc2c2c3c(c4c5ccccc5n(CCCCCC#N)c4c21)C(=O)N(O)C3=O	84.6% (inactive)
N#C/C(=C\c1ccc(-c2ccc(Cl)cc2)o1)c1nc(-c2ccco2)cs1	109% (inactive)
COc1ccc(-c2nc3ncccn3c2-c2nc3ccc(Br)cc3[nH]2)cc1	104% (inactive)
O=C1C(Cl)=C(Nc2ccc(S(=O)(=O)c3ccc(NC4=C(Cl)C(=O)c5ccccc5C4=O)cc3)cc2)C(=O)c2ccccc21	-54.9% (active)
Cn1cc(-c2csc(-c3cn(C(=O)OC(C)(C)C)c4ccc(Br)cc34)n2)c2cccnc21	86% (inactive)
CN(C)CCCC1(c2ccc(F)cc2)OCc2cc(-c3ccc(C(F)(F)F)nc3)ccc21 (stereo not given)	60.7% (inactive)
CC(=O)Nc1cc(F)cc(C(F)(F)F)c1Cl	109% (inactive)
COC(=O)C(N)CSC(c1ccccc1)(c1ccccc1)c1ccccc1 (stereo not given)	1.18% (active)
OCC1OC(n2cnc3c(Cl)ncnc32)CC1O (stereo not given)	104% (inactive)
O=C1NC(c2ccc(Cl)c(Cl)c2)=C/C1=C\c1ccccc1	65.2% (inactive)
N#Cc1c(-c2ccc(O)cc2)c2c(N)nn(-c3ccccc3)c2[nH]c1=O	122% (inactive)
c1ccc2[nH]c(-c3ccc(Nc4nc(N5CCCCC5)nc(N5CCOCC5)n4)cc3)nc2c1	-61.3% (active)
COc1cc(-c2cc3ncccc3c3nc(N)c4cccnc4c23)cc(OC)c1OC	-15.6% (active)
COc1cc2c(cc1-c1c(C)noc1C)ncc1nc(C3CCC(F)(F)CC3)n([C@@H](C)COC(F)F)c12	23.5% (inactive)
Clc1ccc(Cn2cc(-c3nc4ccc(Br)nc4n3Cc3ccc(Cl)cc3)c3cccnc32)cc1	94.5% (inactive)
Cc1cc(Nc2ccc(F)cc2)nc(N2CCN(c3ccnc4cc(Cl)ccc34)CC2)n1	-68% (active)
COc1cc(OC)c2c(c1)c1nc3cc(C)c(C)cc3nc1n2CCN(C)C	74.9% (inactive)
COc1ccc(C2NC(=O)Nc3ccccc32)c(OC)c1 (stereo not given)	112% (inactive)
O=C(NO)c1ccc(Cn2c(=O)n(CCc3ccc(O)cc3)c(=O)c3ccccc32)cc1	19.6% (inactive)
